The list is not random: actives were taken first. Their share in the collection is about 0.4%.
FMDV FLuc = FMDV antiviral activity by firefly signal. FMDV antiviral cell assay, firefly luciferase signal. Potency, µM (titrated, usually from 57.5 µM), for the others: at the top dose activity change, negative = inhibition, hits mostly inhibitors. 120,000 compounds, 0.23% hits. AID 1745856; further: nearly all actives have a fitted effect of over 60% in size
FMDV Renilla = FMDV antiviral activity by Renilla signal; 120,000 compounds, 0.32% hits; Potency, µM (doses to about 57.5 µM), for inactives: at the top dose activity change, negative = inhibition, most hits filed as inhibitors; FMDV replicon cells, Renilla luciferase signal; further: nearly all actives have a fitted effect of over 55% in size
* marks the source's active call; other numbers are inactive results; ? = inconclusive; [ ] = another dose, or the depositor's remark. The call rests on the fitted dose curve. On the % scale 0 is the no-effect control and ±100 the full control effect; potency means the concentration at half of the fitted maximal effect.

SMILES	FMDV FLuc	FMDV Renilla
CCOc1ccc(Nc2nc(-c3sc(NC(C)=O)nc3C)cs2)cc1	27.0%	-5.3%
O=C(O)/C=C/c1cc(Br)c(-c2ccc(Cl)cc2Cl)o1	59.4%	-3.2%
COc1ccc(NC(=O)c2ccc3c(c2)NC(=O)CS3)cn1	68.3%	-0.1%
O=C(Cn1nc(C(=O)O)c2ccccc2c1=O)Nc1ccc(OC(F)F)cc1	26.8%	17.4%
CC(c1nc2ccccc2s1)N(C)S(=O)(=O)c1ccccc1 (configuration not stated)	12.9%	-0.1%[1.06 µM]
Cc1cc(C(=O)N2CCN(c3cccc(C(F)(F)F)c3)CC2)cs1	-3.4%	-3.5%
O=C(Nc1ccncc1)c1cccc(OCc2ccc(F)cc2)c1	?	6.31µM*
O=C(Cc1cccc(F)c1)NCc1ccnc(OCc2ccccc2)c1	39.4%	6.2%
Cn1c(=O)c2c(ncn2Cc2cccc3ccccc23)n(C)c1=O	?	5.62µM*
CC(=O)Nc1ccc(S(=O)(=O)N2CCCCCC2c2ccc(C)s2)cc1 (configuration not stated)	9.5%	114.3%
Cc1ccccc1-n1nnnc1SCc1nc(N)c2ccccc2n1	17.5%	-19.0%
CCCn1c(NC(=O)COc2cccc(C)c2)nc2ccccc21	-11.6%	64.4%
COc1ccc(/C=C\c2onc(C)c2S(=O)(=O)N2CCC(C(=O)Nc3ccc(C)c(F)c3)CC2)cc1	-10.3%	-10.0%
CCc1c(C)sc2c1CCN(Cc1ccccc1)C2c1ccccc1 (configuration not stated)	?	12.6µM*
CCCOc1ccc(NC(=O)C(C)Oc2cc(C)cc(C)c2)c2cccnc12 (configuration not stated)	2.6%	-14.6%
COc1ccc(NC(=O)COc2ccccc2Cl)c2cccnc12	11.2µM*	10µM*
N#Cc1ccc(Oc2ccccc2Oc2ccc(C#N)c(C#N)c2)cc1C#N	23.5%	14.7%
O=C(COc1ccc2ccc(=O)oc2c1)NCC1(N2CCCCC2)CCCCC1	5.2%	-6.4%
O=C(c1ccccc1)N1CC=C(c2c[nH]c3ccccc23)CC1	22.5%	-6.6%
CCOCCCNc1nc(-c2ccc(S(=O)(=O)N3CCCCCC3)cc2)cs1	?	-22.5%
CCc1ccc(-c2noc(CN3CCCc4c(C(=O)NC(C)C)cccc43)n2)cc1	20.7%	7.1%
O=C(/C=C/N1CCC(CCCC2CCN(/C=C/C(=O)C(F)(F)F)CC2)CC1)C(F)(F)F	?	10µM*
COc1ccc(C(=O)N2CCC(c3nc4ccccc4s3)CC2)cc1Cl	28.2µM*	?
Cc1ccsc1/C=C/C1=Cc2c(sc(N)c2C#N)C(C)(C)C1	10.0%	10.0%
COc1cc(CNC(=O)c2ccc3nc(Cc4ccccc4)oc3c2)cc(OC)c1OC	14.1µM*	?
SMILES	FMDV FLuc	FMDV Renilla
COc1ccc(CNC(=O)c2nccnc2N)cc1OC	5.7%	9.4%
N#CC1=C(SCc2ccc(Cl)cc2)NC(=O)C(C#N)C12CCCC2 (configuration not stated)	?	10µM*
COc1cc(CNC(=O)c2nccnc2N)ccc1OCc1ccncc1	22.4µM*	10µM*
CCN(CC)c1ccc(Nc2nc(N3CCOCC3)c3ccccc3n2)cc1	?	20µM*
Cc1ccc2nc(-c3ccc(Cl)s3)cc(C(=O)O)c2c1	168.0%	7.4%
CCn1c(C)cc(C(=O)COC(=O)c2nccnc2N)c1C	29.0%	-5.8%
Cc1ccc(C)c(-c2csc(Nc3ccc(S(=O)(=O)Nc4nc(C)cc(C)n4)cc3)n2)c1	-20.5%	61.9%
CS(=O)(=O)N1CCc2cc(C(=O)Nc3ccc(C(F)(F)F)cc3)ccc21	?	31.6µM*
COCCn1c(N2CCN(Cc3ccc(Cl)cc3)CC2)nc2c1c(=O)[nH]c(=O)n2C	13.6%	-4.2%
COc1ccc(CN(Cc2ccccc2)Cc2cc(=O)n3cc(C)sc3n2)cc1OC	-27.0%	-1.3%
CC(C)c1ccc(NC(=O)c2ccc3c(c2)CCCN3S(C)(=O)=O)cc1	?	8.91µM*
COc1ccc(-c2nc(CS(=O)(=O)CC(=O)NCc3cccnc3)c(C)o2)cc1	13.2%	5.6%
CCOC(=O)Cn1nc(C)c(NC(=O)COc2ccccc2)c1C	17.1%	10.9%
O=C(CSc1nc2ccccc2nc1N1CCCC1)NCc1ccccc1	-2.2%	32.7%
C=CCOc1cccc(NC(=O)c2ccncc2)c1	32.9%	10.6%
O=S(=O)(Nc1cccc(C(F)(F)F)c1)c1ccc(-c2cnc(C3CC3)o2)cc1	?	-90.5%
CCc1c(C)sc(NC(=O)C(F)(F)C(F)(F)C(F)(F)F)c1C#N	?	10µM*
COc1ccc(-c2nc(CSCC(=O)NCc3cccnc3)c(C)o2)cc1	14.1µM*	-14.1%
CCOCc1ccc(CNC(=O)c2nccnc2N)cc1	?	25.1µM*
COc1ccc(OCC(=O)N2CCC(c3nc4ccccc4s3)CC2)cc1	28.2µM*	25.1µM*
CCCCCCCCCCCCCC[N+](C)(C)Cc1ccccc1	?	25.1µM*
Nc1nccnc1C(=O)NCc1ccc(O)cc1	12.8%	18.3%
CCc1cc2c(=O)c(Oc3ccc(I)cc3)c(C(F)(F)F)oc2cc1OC(=O)c1ccc(Br)cc1	6.1%	12.1%
CSCCC(=O)N1CCN(c2oc(-c3ccco3)nc2C#N)CC1	-5.9%	-10.9%
CCCC(=O)N1CCN(c2nc(-c3ccco3)c3c(c2C#N)CCCC3)CC1	-20.6%	-7.6%
SMILES	FMDV FLuc	FMDV Renilla
CCCC(=O)Nc1ccc2oc(-c3cccc(Cl)c3)nc2c1	21.0%	5.2%
Cc1oc(-c2cccs2)nc1CC(=O)NCC1CCCO1 (configuration not stated)	6.7%	-9.6%
COc1ccc(C(=O)Oc2c(C)cc(C(O)(C(F)(F)F)C(F)(F)F)cc2C)cc1	10µM*	8.91µM*
COc1cccc(C(=O)/C(=C/c2cccnc2)c2nc3ccccc3o2)c1	-100.2%	?
COc1ccc(NC(=O)c2ccccc2Cl)c2cccnc12	14.3%	-13.4%
CCS(=O)(=O)N1CCc2cc(C(=O)Nc3cccc(C(C)=O)c3)ccc21	60.9%	9.5%
Cc1cc(C)c([N+](=O)[O-])cc1[N+](=O)[O-]	9.0%	-12.4%
O=C(Nc1ccccc1C(=O)N1CCN(C(c2ccccc2)c2ccccc2)CC1)C1CC1	-17.5%	4.5%
CCCCCCCCCCCCCCCC[N+](C)(C)Cc1ccccc1	-25.6%	-14.1%
COc1cc(CN2CCC(C(O)(c3ccccc3)c3ccccc3)CC2)ccc1OCc1ccccc1	?	35.5µM*
Cc1cc(C)cc(NC(=O)Cn2c(=O)oc3cc(S(=O)(=O)N4CCCC4)ccc32)c1	0.0%	-1.3%
CCOc1ccc2nc(N(Cc3cccnc3)C(=O)c3cccs3)sc2c1	55.4%	3.8%
CCc1ccc(-c2nc(CSCC(=O)NCCCOC)c(C)o2)cc1	25.1µM*	-22.9%
O=C(C1=C(O)C(=O)N(CCc2ccccc2)C1c1ccncc1)c1ccco1 (configuration not stated)	10.8%	-9.8%
COc1ccc2ccccc2c1C=C(C#N)c1ccccn1	0.0%	-11.1%
Cn1nc(C(C)(C)C)cc1NC(=O)c1cccc(Br)c1	47.6%	-2.2%
COc1ccc(C(=O)Nc2cccc3ncccc23)cc1	56.2%	0.8%
CCCCc1ccc(NC(=O)c2ccc3c(c2)CCN3S(=O)(=O)CC)cc1	8.91µM*	25.1µM*
CCOc1ccccc1Oc1ccc(CNC(=O)c2nccnc2N)cn1	15.8µM*	14.1µM*
Cc1nc(-c2ccc(C)c(N3CCN(C(=O)Nc4cccc(Cl)c4C)CC3)c2)no1	25.1µM*	?

Screening data: PubChem BioAssay, National Center for Advancing Translational Sciences (NCATS)
